# Assay results from the supplement of paper PMC10338343.
# ± gives the standard deviation.
# Tested on: EfPiwi piRISC loaded with piRNA #1 (26 nt)
# Experiment: pre-steady-state target cleavage rate (min^-1); auxiliary factor: 500 nM Ephydatia muelleri Gtsf1; guide: piRNA #1 5'p-UGAGGUAGUAGGUUGUAUAGUAUCCA; MIWI and MILI are mouse PIWI proteins and EfPiwi is from a freshwater sponge; tags in brackets are library labels; higher = faster piRNA-guided slicing of the target
# Procedure, shortened: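 Reactions were run for 0–8 or 0–960 min at 33 °C in HEPES–potassium acetate buffer, combining 1 nM active affinity-purified piRISC with one synthetic guide, […] transcribed, DNA-blocked target RNA library and, in some cases, 500 nM GTSF1 partner protein. Sequencing of uncleaved targets followed, with normalisation to depth and to weakly complementary targets. Three trials were pooled, k3 was capped at 0.0001 min^-1, and the pre-steady-state cleavage rate was taken from a burst-and-steady-state fit.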
row,Sequence,pre-steady-state target cleavage rate
1,GGAGACGAUACCAUACAACCUACUACCUCA,0.124 ± 0.045
2,GGAGACCUUACUAUACAUCCUACUACCUGA,0.00345 ± 0.0024
3,GGAGACCAUACUAUACAACCUACUACCAGA,0.00458 ± 0.0019
4,GGAGAGUGAUACUAUACAACCUACUACCUCA,0.171 ± 0.053
5,GGAGAGGAUACUAUACAUCCUACAACCUCA,0.00339 ± 0.0022
6,GGAGACCUAUCUAUACAACCUACUACCUACA,0.00445 ± 0.0039
7,GGAGACCAACUAUACAACCUACUACCUCA,0.00596 ± 0.0037
8,GGAGUGCAUACUAUACAACCUACAACCUCA,0.00301 ± 0.0024
9,GGAGACCUAUCUAUACAUCCUACUACCUCA,0.00738 ± 0.0031
10,GGAGACGAUACUAUACAACCUAACUACCUCA,0.0045 ± 0.0021
11,GGAGACCAUACUAUACAACCUACUUCCUCA,0.00455 ± 0.002
12,GGAGACCAUACUAUACAACCUGCUACCUCA,0.0759 ± 0.029
13,GGAGAGGAGUACUAUACAACCUACUACCUCA,0.00348 ± 0.003
14,GGAGAUGAUACUAUACAACCUACUACCUCA,0.193 ± 0.068
15,GGAGAGGAAUACUAUACAACCUACUACCUCA,0.0974 ± 0.034
16,GGAGUGGAAACUAUACAACCUUCUACCUCA,0.00484 ± 0.0029
